Test results from PubChem BioAssay (NCI).
The panel holds about 83,000 compounds, 20% with a hit somewhere; the sample as a whole holds those more often.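 Activity criterion: percent growth below 10, measured after cells in 96-well plates were exposed to a single compound concentration for 48 hours.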 Activity calls are given as the source filed them.

These compounds were tested on MDA-MB-468 breast (assay: NCI-60 one-dose screen, 48 h (100 = growth as untreated, 0 = no growth, -100 = all killed)). Settings: 10 µM unless noted.

SMILES | growth
O=C(O)c1cn(C2CC2)c2cc(N3CCN(C(=O)N/N=C/c4cccc5ccccc45)CC3)c(F)cc2c1=O | 103% (inactive)
COc1ccc(C(=O)Cn2c(C(=O)c3ccc(OC)cc3)nc3ccccc32)cc1 | 17% (inactive)
CN(C)c1ccc2c(c1)/C(=N/O)c1ccccc1-2 | 76.9% (inactive)
COc1cc2cc(Oc3ccc(NC(=O)Nc4cc(C(F)(F)F)cc(C(F)(F)F)c4)cc3)c(C)nc2cc1OCCN1CCCCC1 | -78.6% (active)
COc1ccccc1NC(=O)C1=C(C)NC(C)=C(C(=O)Nc2ccccc2OC)C1c1cccc([N+](=O)[O-])c1 | 74.3% (inactive)
COc1cc(NCCCCN=C(N)NC(N)=NC(C)C)c2ncccc2c1 | -61.8% (active)
CCOC(=O)C(CC(=O)O)=C(C(=O)OCC)C(=O)OCC | 97.1% (inactive)
COc1cc2oc(-c3cccc(C(=O)Nc4ccc(Cl)cc4)c3)cc(=O)c2c(O)c1OC | 43.7% (inactive)
COc1cccc(-c2cc(C(=O)Nc3ccc(/C=C/c4ccc(OC5CCN(C)CC5)cc4)cc3)ccc2OC)c1 | -36.4% (active)
O=c1[nH][nH]c(-c2ccc(F)cc2)c1-c1nc2ccccc2s1 | 100% (inactive)
COc1ccc2c(c1)oc1c(C)c3c(c(C)c12)C(=O)N(Nc1ccccc1)C3=O | 115% (inactive)
COc1cc(/C=C\c2cc(OC)c(OC)c(OC)c2)cc(N)c1OC | 58.4% (inactive)
Cn1cc(-c2csc(-c3c[nH]c4ncccc34)n2)c2cc(F)cnc21 | -16% (active)
O=Nc1c2cccnc2n2nnc3ccc(Cl)cc3c12 | -69.4% (active)
CO[C@H]1NC(=O)N(S(=O)(=O)c2ccc(Cl)cc2)[C@@H]1OC | 110% (inactive)
CCCCCCCCCCCCCC(=O)C(C)N (stereo not given) | 33.3% (inactive)
CN(C)/C(N)=N/N=C(\c1ccccc1)c1ccccn1 | 95.8% (inactive)
CC1(C)CC2=C3C=C[C@@H]4[C@@]5(C)CCC(=O)C(C)(C)[C@@H]5CC[C@@]4(C)[C@]3(C)CC[C@@]2(C(=O)O)C[C@H]1O | 40.3% (inactive)
CCCCCCCC/C=C\CCCCCCCC(=O)Oc1cccc2cccnc12 | 121% (inactive)
COc1ccc2c(c1)c(-c1nnc(N)nc1-c1c[nH]c3ccc(F)cc13)cn2C | 2.84% (active)

SMILES | growth
c1ccc2c(c1)ncn2-c1nc2ccccc2n2c1nc1ccccc12 | -40.5% (active)
CC(=O)O[C@@]12CO[C@@H]1C[C@H](O)[C@@]1(C)C(=O)[C@H](O)C3=C(C)[C@@H](OC(=O)[C@H](O)[C@@H](NC(=O)OC(C)(C)C)c4ccccc4)C[C@@](O)([C@@H](OC(=O)c4ccccc4)C12)C3(C)C (stereo not given in full) | 3.09% (active)
CCCc1cccc(CCC)c1NC(=O)Nc1cc(Cl)cc(Cl)c1 | 98.8% (inactive)
CNC(=O)c1c(NC(=O)c2cccc(C(F)(F)F)c2F)sc2c1CCC(=O)C2 | 0.936% (active)
Nc1nc(-c2cccc([N+](=O)[O-])c2)c(N=Nc2cccc([N+](=O)[O-])c2)s1 | 62% (inactive)
COCCNC(C)=O | 96.1% (inactive)
Cc1cc(Cl)nc(N(CCNc2ccnc3cc(Cl)ccc23)Cc2ccco2)n1 | 29.9% (inactive)
COC(=O)c1c2c(n3ccc(C)cc13)C(=O)c1ccccc1C2=O | 86.3% (inactive)
O=C(CN1CCN(c2cc3c(cc2F)c(=O)c(C(=O)O)cn3C2CC2)CC1)Nc1nc(-c2ccc(Cl)cc2)cs1 | 21.7% (inactive)
N#Cc1c(-c2ccc(Cl)cc2)nc(SCC(=O)NC2=NN=C(c3ccccc3)CS2)[nH]c1=O | 47.7% (inactive)
Cc1ccc(Oc2nc3ccccc3cc2-c2nnc(Cn3c(COc4ccccc4)nc4ccccc43)o2)cc1 | 92.1% (inactive)
O=S(=O)(Nc1ccc2ccccc2c1)c1ccc(-c2cnc(C3CC3)o2)cc1 | 6.05% (active)
CN(C)c1ccc(/C=N/NC(=O)c2cccc3ccccc23)c(Cl)c1 | -7.38% (active)
COc1cc(CNC(=O)CCCC/C=C/C(C)C)ccc1OCc1cn(-c2cccc([N+](=O)[O-])c2)nn1 | 72.3% (inactive)
Cc1cccc(NC(=O)c2sc3nc4c(cc3c2N)CCCC4)c1C | 19.3% (inactive)
O=C(CCN1CCCC1)Nc1ccc2c(NCc3ccc(F)cc3)c3ccccc3nc2c1 | -46.1% (active)
COc1cccc(-c2nn(-c3ccccc3)cc2-c2ccnc(NCCNS(=O)(=O)c3ccccc3)c2)c1 | 14.5% (inactive)
Cc1nnc(/N=C2\NC(=O)/C(=C/c3ccsc3)S2)s1 | 110% (inactive)
COc1ccc(/C=C/c2nc(N3CCOCC3)c3nc(Cl)c(Cl)cc3n2)cc1OC | 101% (inactive)
COC(=O)C1CCCN1C(=O)[C@@H]1CCCN1C(=O)[C@H](Cc1c[nH]c2ccccc12)NC(=S)Nc1cc(C(F)(F)F)cc(C(F)(F)F)c1 (stereo not given in full) | 44.3% (inactive)
